Compound activity deposited in PubChem BioAssay by National Center for Advancing Translational Sciences (NCATS).
SW480 rerep – DNA re-replication induction in SW480 cells; actives 1.8% (n = 340,000); Potency, µM (top dose mostly 46.1 µM), for inactives: top-dose re-replication activation, usual class: activators; SW480 DNA re-replication, Hoechst DNA content imaging, 48 h; note: % of control where 0% means no effect; nearly all actives have a fitted effect of over 55% in size
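Per well, 250 cells were exposed to pinned compound for 48 hr. Nuclear DNA was visualised with Hoechst (40 min, 37 C) and total object intensity recorded by fluorescence scanning.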
ELG1 DNA repair – inhibitors of ELG1-dependent DNA repair in HEK293T cells | Potency, µM (highest dose often 46.1 µM), for the others: at the top dose activity change, negative = inhibition, actives largely listed as inhibitors | actives 2.3% (n = 330,000) | HEK293T ELG1-luciferase reporter, luminescence, 16 h; DNA damage induced by 5-fluorouridine | AID 504467; note: % is set by controls: 0 for no effect and ±100 for the full control effect; nearly all actives have a fitted effect of over 55% in size
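DMSO vehicle served as the neutral condition. Each well held 2,000 cells given 5-fluorouridine plus compound; after 16 hr at 37 °C/5% CO2, ONE-Glo was added and luciferase measured 30 min later.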
MCF10A rereplic – inducers of DNA re-replication in MCF 10A breast cells; MCF 10A DNA re-replication, Hoechst nuclear intensity, 48 h; AID 624296; Potency, µM (highest dose often 46.1 µM), for the others: at the highest dose activity, positive = re-replication, hits mostly activators; actives 2.9% (n = 350,000); note: % of control where 0% means no effect; nearly all actives have a fitted effect of over 50% in size
KB-3-1 cytotox – KB-3-1 parental cell cytotoxicity; KB-3-1 viability, CellTiter-Glo ATP luminescence, 72 h; actives 1.4% (n = 400,000); Potency, µM (series often up to 46.1 µM), usual class: cytotoxic; note: % is set by controls: 0 for no effect and ±100 for the full control effect; nearly all actives have a fitted effect of over 60% in size
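Parental KB-3-1 viability, qHTS format: 72 h compound exposure, 37 °C; CellTiter-Glo; media-only wells and DMSO plates as controls; concentration-effect fits on corrected data.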
KB-V1 cytotox – KB-V1 MDR subline cytotoxicity. actives 3.4% (n = 400,000). Potency, µM (top dose mostly 46.1 µM), usual class: cytotoxic. KB-V1 MDR cells viability, CellTiter-Glo, 72 h; note: % is set by controls: 0 for no effect and ±100 for the full control effect; nearly all actives have a fitted effect of over 60% in size
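Readout: CellTiter-Glo luminescence, 10 min after addition. Cells: KB-V1 MDR subline, 72 h at 37 degrees C with compound. Analysis: corrected, normalized data fitted to concentration-effect curves.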
An asterisk follows results filed as active. The list is not random: actives were taken first. Their share in the collection is about 8.1%. Calls come from the whole dose curve; as a rule, active = well fitted curve in the direction sought with a large enough effect; inconclusive = small, poorly fitted or top-dose-only effect, or another doubt; inactive = no such curve, though single readings can be large; an effect the other way counts as inactive or inconclusive. Potency is the fitted concentration of half-maximal effect.

For Cc1cccc(/C=C/c2nc3ccccc3c(=O)n2Cc2ccccc2)c1 the results were SW480 rerep inconclusive, ELG1 DNA repair inconclusive, MCF10A rereplic inconclusive, KB-3-1 cytotox inactive and KB-V1 cytotox inconclusive.
For O=C(NC12CC3CC(CC(C3)C1)C2)c1cc2nc(-c3ccco3)cc(C(F)(F)F)n2n1 the results were SW480 rerep 14.6µM*, ELG1 DNA repair inconclusive, MCF10A rereplic 3.66µM*, KB-3-1 cytotox inactive and KB-V1 cytotox inactive.
For CCOC(=O)C1=C(COc2ccc(C)cc2)NC(=O)NC1c1cc(C)ccc1C (stereo not given) the results were SW480 rerep 11.5%, ELG1 DNA repair inconclusive, MCF10A rereplic inconclusive, KB-3-1 cytotox inactive and KB-V1 cytotox inconclusive.
Cc1ccc(NC(=O)c2ccc(-c3nn(C)c(=O)c4ccccc34)cc2)cc1 was read as SW480 rerep -0.6%, ELG1 DNA repair inconclusive, MCF10A rereplic 4.0%, KB-3-1 cytotox inactive and KB-V1 cytotox 20.6µM*.
`CCN(C(=O)COC(=O)/C=C/c1ccc2c(c1)OCO2)c1c(N)n(Cc2ccccc2)c(=O)[nH]c1=O` gave SW480 rerep -2.4%, MCF10A rereplic inconclusive, KB-3-1 cytotox inactive and KB-V1 cytotox inconclusive.
CCCCn1c(CCl)nc2cc(S(=O)(=O)N3CCOCC3)ccc21 was read as SW480 rerep 13µM*, ELG1 DNA repair inconclusive, MCF10A rereplic inconclusive, KB-3-1 cytotox inconclusive and KB-V1 cytotox inconclusive.
Screening CCN=c1scc(-c2ccco2)n1/N=C/c1ccc(O)cc1 returned SW480 rerep 2.5%, ELG1 DNA repair inconclusive, MCF10A rereplic 23.1µM*, KB-3-1 cytotox inactive and KB-V1 cytotox inactive.
`O=C(c1ccc2c(c1)N(Cc1c(F)cccc1Cl)C(=O)c1ccccc1S2)N1CCOCC1` gave KB-3-1 cytotox inactive and KB-V1 cytotox inactive.
Screening CC(C)(C)c1ccc(C(=O)Nc2ccc(-c3nc4ccccc4[nH]3)cc2)cc1 returned KB-3-1 cytotox inactive and KB-V1 cytotox inactive.
For CCOc1ccc(C(=O)N/N=C/c2cc([N+](=O)[O-])cs2)cc1 the results were SW480 rerep 3.7%, ELG1 DNA repair 17.3%, MCF10A rereplic 5.4%, KB-3-1 cytotox inactive and KB-V1 cytotox inactive.
For CSS(=O)(=O)c1cccc2cccnc12 the results were SW480 rerep inconclusive, ELG1 DNA repair inconclusive, MCF10A rereplic 18.4µM*, KB-3-1 cytotox inactive and KB-V1 cytotox inactive.
For O=c1c2cc(C(F)(F)F)ccc2sn1-c1ccccc1 the results were KB-3-1 cytotox inconclusive and KB-V1 cytotox 20.6µM*.
CCc1cccc(CC)c1NC(=O)COC(=O)C1(c2ccc(Cl)cc2)CCCC1 was read as SW480 rerep -8.6%, ELG1 DNA repair 0.3%, MCF10A rereplic 15.4%, KB-3-1 cytotox inactive and KB-V1 cytotox 4.61µM*.
Screening Cn1c(=O)c2c(nc(Cl)n2CC(=O)NC2(C#N)CCCCC2)n(C)c1=O returned SW480 rerep 5.7%, ELG1 DNA repair -3.0%, MCF10A rereplic -0.1%, KB-3-1 cytotox inactive and KB-V1 cytotox inactive.
For CC(=O)Nc1ccc(NC2=C/C(=N/S(=O)(=O)c3cccs3)c3ccccc3C2=O)cc1 the results were SW480 rerep 4.11µM*, ELG1 DNA repair 1.64µM*, MCF10A rereplic 8.2µM*, KB-3-1 cytotox 20.6µM* and KB-V1 cytotox inactive.
COc1ccc(-c2noc(N3CCC(C(=O)NC(C)c4ccccc4)CC3)n2)cc1 (stereo not given) was read as SW480 rerep -1.4%, ELG1 DNA repair 13µM*, MCF10A rereplic 2.2%, KB-3-1 cytotox inconclusive and KB-V1 cytotox inactive.
`CCC(c1nnc(SCC(=O)NCCc2ccc(OC)c(OC)c2)n1Cc1ccccc1)N(C)C` (stereo not given) gave SW480 rerep -5.3%, ELG1 DNA repair 3.4%, MCF10A rereplic 0.651µM*, KB-3-1 cytotox inactive and KB-V1 cytotox inactive.
`Cc1cccc(NC(=O)CSc2cccc3cccnc23)c1C` gave SW480 rerep 1.8%, ELG1 DNA repair -2.0%, MCF10A rereplic -11.3%, KB-3-1 cytotox inactive and KB-V1 cytotox inactive.
`CC(C)n1c(O)c(N=NC(=O)C2COc3ccccc3O2)c2ccccc21` (stereo not given) gave SW480 rerep inconclusive, ELG1 DNA repair inconclusive, MCF10A rereplic 13µM*, KB-3-1 cytotox inactive and KB-V1 cytotox 16.4µM*.
